In PubChem BioAssay:
A number with no mark means an inactive call. Activity calls are given as the source filed them.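 Rule for the calls, unless noted: active = mean inhibition above 46.68%, the untreated control wells mean plus 3 SD; inactive = the rest.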

Target: Nuclear receptor coactivator 1 (Homo sapiens) (UniProt Q15788)
Experiment: SRC1 coactivator transcriptional activity inhibitors, confirmation, cell-based, luminescence, quadruplicate (AID 588820);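 note: 0% = DMSO wells and 100% = gossypol 36 µM treated wells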
Conditions: HEK293 GAL4-SRC1 luciferase reporter, at 3.6 µM, hits give high values

Sequence of Nuclear receptor coactivator 1 (Homo sapiens) (Q15788 whole entry, looked up): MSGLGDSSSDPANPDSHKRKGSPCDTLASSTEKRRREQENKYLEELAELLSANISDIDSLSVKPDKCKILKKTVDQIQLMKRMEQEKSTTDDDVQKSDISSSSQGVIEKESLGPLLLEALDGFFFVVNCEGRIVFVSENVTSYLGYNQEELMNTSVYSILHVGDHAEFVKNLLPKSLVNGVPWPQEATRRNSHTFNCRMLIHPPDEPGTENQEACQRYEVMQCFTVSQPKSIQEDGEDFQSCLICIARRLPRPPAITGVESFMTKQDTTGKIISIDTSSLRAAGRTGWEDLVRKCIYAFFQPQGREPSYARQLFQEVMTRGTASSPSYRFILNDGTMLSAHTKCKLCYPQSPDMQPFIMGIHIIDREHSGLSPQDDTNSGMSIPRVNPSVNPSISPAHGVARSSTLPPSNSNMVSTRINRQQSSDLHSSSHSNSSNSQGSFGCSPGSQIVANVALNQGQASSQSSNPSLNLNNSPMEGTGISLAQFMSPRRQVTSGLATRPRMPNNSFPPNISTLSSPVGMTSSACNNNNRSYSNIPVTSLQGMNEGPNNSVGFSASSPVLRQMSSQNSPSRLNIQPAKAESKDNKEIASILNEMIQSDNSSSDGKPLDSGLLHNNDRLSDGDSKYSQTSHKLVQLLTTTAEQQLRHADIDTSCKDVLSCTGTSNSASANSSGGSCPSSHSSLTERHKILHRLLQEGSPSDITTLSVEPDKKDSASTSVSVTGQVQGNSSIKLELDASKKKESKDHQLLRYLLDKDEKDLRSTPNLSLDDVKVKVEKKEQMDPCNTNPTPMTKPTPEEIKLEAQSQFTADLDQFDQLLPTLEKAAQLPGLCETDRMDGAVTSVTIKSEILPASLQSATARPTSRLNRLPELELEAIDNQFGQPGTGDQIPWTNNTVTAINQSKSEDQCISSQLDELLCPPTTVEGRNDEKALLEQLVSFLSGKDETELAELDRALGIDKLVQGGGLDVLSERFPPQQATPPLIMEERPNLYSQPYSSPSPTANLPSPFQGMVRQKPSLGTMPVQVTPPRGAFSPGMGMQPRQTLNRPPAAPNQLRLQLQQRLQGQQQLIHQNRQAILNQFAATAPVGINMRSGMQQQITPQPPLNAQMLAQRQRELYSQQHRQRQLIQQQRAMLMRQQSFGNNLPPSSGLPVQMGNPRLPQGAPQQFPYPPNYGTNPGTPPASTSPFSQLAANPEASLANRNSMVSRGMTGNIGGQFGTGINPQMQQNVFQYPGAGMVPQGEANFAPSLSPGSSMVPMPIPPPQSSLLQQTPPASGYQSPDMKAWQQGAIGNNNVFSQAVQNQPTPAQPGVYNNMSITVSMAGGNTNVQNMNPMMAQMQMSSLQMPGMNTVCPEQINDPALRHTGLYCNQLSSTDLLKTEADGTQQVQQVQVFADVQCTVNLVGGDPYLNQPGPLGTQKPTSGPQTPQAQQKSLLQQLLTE

Structure (SMILES) | inhibition [%]
CCOc1ccc(NC(=O)NCCCSC2CCCCC2)cc1 | -7.9
Cc1ccc(NC(=O)c2cc(=O)c3ccccc3o2)cc1S(=O)(=O)N1CCCCC1 | -9.96
O=C(NCc1ccccn1)c1ccc(OC2CCN(Cc3ccc(F)cc3F)CC2)cc1 | -0.3
COc1cc(C(=O)NC(=S)NNC(=O)c2cnccn2)cc(OC)c1OC | 19.6
CCCCCCN1C2=NCCCN2c2ccccc21 | 1.1
O=C(CN1CCN(Cc2ccc(Cl)cc2)C1=O)NCCCN1CCOCC1 | -13.2
Cc1ccc2oc(C(=O)NC3CCS(=O)(=O)C3)cc(=O)c2c1 (stereo not given) | -6.08
COc1ccc2cc(/C=N/NC(=O)c3ccc(CN(c4ccc(C)c(C)c4)S(C)(=O)=O)cc3)c(Cl)nc2c1 | -4.08
O=C(NCCS(=O)(=O)N1CCN(c2cccc(Cl)c2)CC1)C1CC1 | -3.41
COc1cc(NC(=O)c2cccc3c(-c4cccnc4)coc23)cc(OC)c1OC | -19.1
CCCCCOC(=O)C1=C(C)NC(=O)NC1c1ccc([N+](=O)[O-])cc1 (stereo not given) | -6.01
Cc1oc(-c2ccc(Cl)cc2)nc1CS(=O)CC(=O)NCCCN1CCN(Cc2ccccc2)CC1 (stereo not given) | -11
Cc1ccccc1CN1CCN(C(=O)CC(C)C)CC1 | -18.4
CCc1nc(Nc2ccncc2)c2oc3ccccc3c2n1 | 12.3
COc1ccc(C(=O)NNC(=O)C(=O)N2CCCCC2)cc1OC | -5.24
O=C(O)CC1S/C(=N\N=C2CCCCCC2)N(c2ccccc2)C1=O (stereo not given) | -22.2
O=C1c2cccc(OCc3ccc(F)cc3)c2CCN1Cc1ccc(F)cc1 | 21.3
CCc1nnc(NC(=O)CCC(=O)NCc2ccccc2Cl)s1 | 10.2
CC(=O)c1c(C)[nH]c(C(=O)COc2ccc3ccc(=O)oc3c2)c1C | -13.5
Cc1cc(C)nc(/N=C(\N)Nc2ccc(C(C)C)cc2)n1 | 3.7

Structure (SMILES) | inhibition [%]
CCN(CC)S(=O)(=O)c1ccc(NC(=O)c2ccc(N3CCCC3=O)cc2)cc1 | 3.05
COc1ccc2cc3cc(C(=O)NCc4cccs4)oc3nc2c1 | 4.16
CN(C)C(=O)c1ccc(-c2n[nH]c(=O)c3ccccc23)cc1 | 34.3
CC(C)n1c(SCC(=O)Nc2nc3c(s2)CCCC3)nc2c1c(=O)n(C)c(=O)n2C | 29.2
Cc1cccc(C)c1NC(=S)N(CCN(C)C)Cc1cccs1 | -19.4
O=C(NC1CCCCC1)c1n[nH]c2c1CCCCC2 | -44.7
Cc1cccc(NC(=O)CSCC(=O)N2CCCc3ccccc32)c1 | -14.1
CCN1C(=O)c2cccc3c(S(=O)(=O)Nc4ccc(O)c(C(=O)O)c4)ccc1c23 | 5.84
N#CCCN(C(=O)COC(=O)c1ccc2c(=O)n3c(nc2c1)CCC3)c1ccc(F)cc1 | -14.7
CCC(Oc1ccccc1)C(=O)Nc1cc(C(F)(F)F)ccc1N1CCOCC1 (stereo not given) | 10.6
CCN(CC(=O)Nc1c(F)cccc1F)C(=O)Cc1csc(-c2ccccc2)n1 | -10.5
CCOC(=O)C(=O)NNc1ccc(F)cc1 | -25.9
Cc1c(C(=O)N2CCN(Cc3ccc4c(c3)OCO4)CC2)sc2ncnc(N3CCN(c4ccccc4F)CC3)c12 | -22.2
CCN(CC)CCNc1nc2cc(OC)c(OC)cc2c2nc(-c3ccccc3)nn12 | 9.19
Cc1ccccc1C(OCC(O)CN1CCN(CCO)CC1)c1ccccc1 (stereo not given) | -13.1
Cc1cccc(C(C)C)c1-n1nnnc1-c1ccccc1 | -4.66
CCOC(=O)CNC(c1ccccc1)c1cc(Br)ccc1NC(C)=O (stereo not given) | -0.66
O=C(O)c1ccccc1-c1c2cc(I)c(=O)c(I)c-2oc2c(I)c(O)c(I)cc12 | 18.7
CC(O)(c1ccccc1)c1nc(-c2cccc(C#N)c2)cs1 (stereo not given) | -22.4
O=S(=O)(NCc1ccncc1)c1ccc(Br)s1 | -15.5

Test system: not listed separately
Experiment: VP16 transactivation inhibitors, counter-screen for SRC1 inhibitor project, cell-based, luminescence, high throughput (AID 588824; in the data active = inhibition above about 25%)
Conditions: cell-based VP16 transactivation luciferase luminescence; at 3.6 µM; hits give high values

Structure (SMILES) | inhibition
CCOc1ccc(NC(=O)NCCCSC2CCCCC2)cc1 | -11.4%
Cc1ccc(NC(=O)c2cc(=O)c3ccccc3o2)cc1S(=O)(=O)N1CCCCC1 | 7.05%
O=C(NCc1ccccn1)c1ccc(OC2CCN(Cc3ccc(F)cc3F)CC2)cc1 | 3.5%
COc1cc(C(=O)NC(=S)NNC(=O)c2cnccn2)cc(OC)c1OC | -5.2%
CCCCCCN1C2=NCCCN2c2ccccc21 | 10.4%
O=C(CN1CCN(Cc2ccc(Cl)cc2)C1=O)NCCCN1CCOCC1 | -10.7%
Cc1ccc2oc(C(=O)NC3CCS(=O)(=O)C3)cc(=O)c2c1 (stereo not given) | -12.1%
COc1ccc2cc(/C=N/NC(=O)c3ccc(CN(c4ccc(C)c(C)c4)S(C)(=O)=O)cc3)c(Cl)nc2c1 | 20.7%
O=C(NCCS(=O)(=O)N1CCN(c2cccc(Cl)c2)CC1)C1CC1 | 18.9%
COc1cc(NC(=O)c2cccc3c(-c4cccnc4)coc23)cc(OC)c1OC | 28.3% (active)
CCCCCOC(=O)C1=C(C)NC(=O)NC1c1ccc([N+](=O)[O-])cc1 (stereo not given) | 2.27%
Cc1oc(-c2ccc(Cl)cc2)nc1CS(=O)CC(=O)NCCCN1CCN(Cc2ccccc2)CC1 (stereo not given) | 27.4% (active)
Cc1ccccc1CN1CCN(C(=O)CC(C)C)CC1 | -7.73%
CCc1nc(Nc2ccncc2)c2oc3ccccc3c2n1 | 12%
COc1ccc(C(=O)NNC(=O)C(=O)N2CCCCC2)cc1OC | -0.82%
O=C(O)CC1S/C(=N\N=C2CCCCCC2)N(c2ccccc2)C1=O (stereo not given) | -9.41%
O=C1c2cccc(OCc3ccc(F)cc3)c2CCN1Cc1ccc(F)cc1 | 33.4% (active)
CCc1nnc(NC(=O)CCC(=O)NCc2ccccc2Cl)s1 | 6.37%
CC(=O)c1c(C)[nH]c(C(=O)COc2ccc3ccc(=O)oc3c2)c1C | 4.04%
Cc1cc(C)nc(/N=C(\N)Nc2ccc(C(C)C)cc2)n1 | 9.11%

Structure (SMILES) | inhibition
CCN(CC)S(=O)(=O)c1ccc(NC(=O)c2ccc(N3CCCC3=O)cc2)cc1 | 22.8%
COc1ccc2cc3cc(C(=O)NCc4cccs4)oc3nc2c1 | 39.4% (active)
CN(C)C(=O)c1ccc(-c2n[nH]c(=O)c3ccccc23)cc1 | 18.3%
CC(C)n1c(SCC(=O)Nc2nc3c(s2)CCCC3)nc2c1c(=O)n(C)c(=O)n2C | 23.6%
Cc1cccc(C)c1NC(=S)N(CCN(C)C)Cc1cccs1 | -2.41%
O=C(NC1CCCCC1)c1n[nH]c2c1CCCCC2 | -18.1%
Cc1cccc(NC(=O)CSCC(=O)N2CCCc3ccccc32)c1 | -4.48%
CCN1C(=O)c2cccc3c(S(=O)(=O)Nc4ccc(O)c(C(=O)O)c4)ccc1c23 | -15.2%
N#CCCN(C(=O)COC(=O)c1ccc2c(=O)n3c(nc2c1)CCC3)c1ccc(F)cc1 | 2.54%
CCC(Oc1ccccc1)C(=O)Nc1cc(C(F)(F)F)ccc1N1CCOCC1 (stereo not given) | 1.21%
CCN(CC(=O)Nc1c(F)cccc1F)C(=O)Cc1csc(-c2ccccc2)n1 | -7.28%
CCOC(=O)C(=O)NNc1ccc(F)cc1 | -4.08%
Cc1c(C(=O)N2CCN(Cc3ccc4c(c3)OCO4)CC2)sc2ncnc(N3CCN(c4ccccc4F)CC3)c12 | 18.3%
CCN(CC)CCNc1nc2cc(OC)c(OC)cc2c2nc(-c3ccccc3)nn12 | 33.3% (active)
Cc1ccccc1C(OCC(O)CN1CCN(CCO)CC1)c1ccccc1 (stereo not given) | 3.65%
Cc1cccc(C(C)C)c1-n1nnnc1-c1ccccc1 | 13.5%
CCOC(=O)CNC(c1ccccc1)c1cc(Br)ccc1NC(C)=O (stereo not given) | 4.71%
O=C(O)c1ccccc1-c1c2cc(I)c(=O)c(I)c-2oc2c(I)c(O)c(I)cc12 | 15.7%
CC(O)(c1ccccc1)c1nc(-c2cccc(C#N)c2)cs1 (stereo not given) | -4.39%
O=S(=O)(NCc1ccncc1)c1ccc(Br)s1 | 28.8% (active)
